Laboratory results from PubChem BioAssay AID1159580 (chemical genetic matrix, 2015).
Screen size: about 5,500 compounds; about 2,000 (36%) were called active. About 18% were inconclusive and are not listed. Rule as the data show it: active = normalized growth mostly below about 0.91 (no sharp cut-off); inconclusive = no clear call, values can overlap the other calls; inactive = mostly above about 0.92. The list shows a part of the results.

Test: chemical genetic growth profiling, strain panel (AID 1159580);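 also: tested at 20 µM; growth read once vehicle control cultures reached saturation at 30 °C; 1 = growth at the plate median or of vehicle wells; lower values mean less growth of the strain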
Details: growth OD

Measured: normalized growth

Cc1c(NC(=O)c2cccnc2)c(=O)n(-c2ccccc2)n1C
inactive: S. cerevisiae deletion strains, locus YJR066W, strain TOR1, active compounds read low 0.958 | S. cerevisiae deletion strains, locus YJR075W, strain HOC1, active compounds read low 0.99 | S. cerevisiae deletion strains, locus YKL009W, strain mrt4, active compounds read low 0.958 | S. cerevisiae deletion strains, locus YKL068W, active compounds read low 0.99 | S. cerevisiae deletion strains, locus YKL085W, strain MDH1 (second series), active compounds read low 0.988 | S. cerevisiae deletion strains, locus YKL085W, strain MDH1, active compounds read low 0.988 | S. cerevisiae deletion strains, locus YKL160W, strain elf1, active compounds read low 1.02 | S. cerevisiae deletion strains, locus YKL190W, strain CNB1, active compounds read low 0.989 | S. cerevisiae deletion strains, locus YKR001C, strain vps1, active compounds read low 0.991 | S. cerevisiae deletion strains, locus YKR026C, strain gcn3, active compounds read low 0.997 | S. cerevisiae deletion strains, locus YKR091W, strain srl3, active compounds read low 1 | S. cerevisiae deletion strains, locus YLL001W, strain dnm1, active compounds read low 0.986 | S. cerevisiae deletion strains, locus YLL026W, active compounds read low 0.993 | S. cerevisiae deletion strains, locus YLL041C, strain sdh2, active compounds read low 0.996 | S. cerevisiae deletion strains, locus YLR027C, strain aat2, active compounds read low 1 | S. cerevisiae deletion strains, locus YLR039C, strain RIC1, active compounds read low 0.974 | S. cerevisiae deletion strains, locus YLR058C, strain SHM2, active compounds read low 0.982 | S. cerevisiae deletion strains, locus YLR102C, strain apc9, active compounds read low 0.989 | S. cerevisiae deletion strains, locus YLR113W, strain HOG1, active compounds read low 1.06 | S. cerevisiae deletion strains, locus YLR221C, strain rsa3, active compounds read low 1.01 | S. cerevisiae deletion strains, locus YLR258W, strain gsy2, active compounds read low 0.997 | S. cerevisiae deletion strains, locus YLR262C, strain YPT6 (second series), active compounds read low 1.02 | S. cerevisiae deletion strains, locus YLR262C, strain YPT6, active compounds read low 0.961 | S. cerevisiae deletion strains, locus YLR268W, strain sec22, active compounds read low 0.982 | S. cerevisiae deletion strains, locus YLR320W, strain mms22, active compounds read low 1 | S. cerevisiae deletion strains, locus YLR330W, strain CHS5, active compounds read low 1 | S. cerevisiae deletion strains, locus YLR342W, strain FKS1 (second series), active compounds read low 1.09 | S. cerevisiae deletion strains, locus YLR342W, strain FKS1, active compounds read low 1 | S. cerevisiae deletion strains, locus YLR357W, strain rsc2, active compounds read low 0.963 | S. cerevisiae deletion strains, locus YLR370C, strain arc18, active compounds read low 1 | S. cerevisiae deletion strains, locus YLR371W, strain rom2, active compounds read low 0.998 | S. cerevisiae deletion strains, locus YLR384C, strain iki3, active compounds read low 0.999 | S. cerevisiae deletion strains, locus YLR418C, strain cdc73, active compounds read low 1.01 | S. cerevisiae deletion strains, locus YML016C, strain PPZ1, active compounds read low 0.994 | S. cerevisiae deletion strains, locus YML032C, strain rad52, active compounds read low 0.971 | S. cerevisiae deletion strains, locus YML120C, strain ndi1, active compounds read low 1.02 | S. cerevisiae deletion strains, locus YML124C, strain tub3, active compounds read low 0.999 | S. cerevisiae deletion strains, locus YMR058W, strain fet3, active compounds read low 1 | S. cerevisiae deletion strains, locus YMR078C, strain ctf18, active compounds read low 0.984 | S. cerevisiae deletion strains, locus YMR125W, strain sto1, active compounds read low 0.969 | S. cerevisiae deletion strains, locus YMR129W, active compounds read low 0.997 | S. cerevisiae deletion strains, locus YMR205C, strain PFK2, active compounds read low 0.959 | S. cerevisiae deletion strains, locus YMR223W, strain ubp8, active compounds read low 1.02 | S. cerevisiae deletion strains, locus YMR231W, strain pep5, active compounds read low 1 | S. cerevisiae deletion strains, locus YMR263W, strain SAP30, active compounds read low 0.987 | S. cerevisiae deletion strains, locus YMR307W, strain GAS1, active compounds read low 0.961 | S. cerevisiae deletion strains, locus YNL067W, strain RPL9B, active compounds read low 0.971 | S. cerevisiae deletion strains, locus YNL071W, strain lat1, active compounds read low 1.01 | S. cerevisiae deletion strains, locus YNL153C, strain GIM3, active compounds read low 0.952 | S. cerevisiae deletion strains, locus YNL183C, strain NPR1, active compounds read low 0.967 | S. cerevisiae deletion strains, locus YNL209W, strain ssb2, active compounds read low 1.01 | S. cerevisiae deletion strains, locus YNL233W, strain BNI4, active compounds read low 0.941 | S. cerevisiae deletion strains, locus YNL248C, strain rpa49, active compounds read low 1.01 | S. cerevisiae deletion strains, locus YNL250W, strain rad50, active compounds read low 0.975 | S. cerevisiae deletion strains, locus YNL271C, strain bni1, active compounds read low 0.991 | S. cerevisiae deletion strains, locus YNL298W, strain CLA4, active compounds read low 0.997 | S. cerevisiae deletion strains, locus YNL307C, strain MCK1, active compounds read low 0.995 | S. cerevisiae deletion strains, locus YNL322C, strain KRE1 (second series), active compounds read low 0.995 | S. cerevisiae deletion strains, locus YNL322C, strain KRE1, active compounds read low 0.996 | S. cerevisiae deletion strains, locus YNR049C, strain mso1, active compounds read low 0.997 | S. cerevisiae deletion strains, locus YNR052C, strain pop2, active compounds read low 0.996 | S. cerevisiae deletion strains, locus YOL006C, strain TOP1, active compounds read low 0.928 | S. cerevisiae deletion strains, locus YOL012C, strain htz1 0.85 | S. cerevisiae deletion strains, locus YOL147C, strain pex11, active compounds read low 1 | S. cerevisiae deletion strains, locus YOR001W, strain rrp6, active compounds read low 1.01 | S. cerevisiae deletion strains, locus YOR061W, strain CKA2, active compounds read low 0.969 | S. cerevisiae deletion strains, locus YOR069W, strain VPS5, active compounds read low 1 | S. cerevisiae deletion strains, locus YOR070C, strain gyp1, active compounds read low 1 | S. cerevisiae deletion strains, locus YOR080W, strain dia2, active compounds read low 0.99 | S. cerevisiae deletion strains, locus YOR083W, strain WHI5, active compounds read low 1.02 | S. cerevisiae deletion strains, locus YOR106W, strain vam3, active compounds read low 1.01 | S. cerevisiae deletion strains, locus YOR136W, strain idh2, active compounds read low 0.983 | S. cerevisiae deletion strains, locus YOR144C, strain elg1, active compounds read low 0.994 | S. cerevisiae deletion strains, locus YOR184W, strain ser1, active compounds read low 0.985 | S. cerevisiae deletion strains, locus YOR231W, strain MKK1, active compounds read low 1.05 | S. cerevisiae deletion strains, locus YOR265W, strain rbl2, active compounds read low 0.993 | S. cerevisiae deletion strains, locus YOR270C, strain vph1, active compounds read low 1 | S. cerevisiae deletion strains, locus YOR290C, strain snf2, active compounds read low 0.98 | S. cerevisiae deletion strains, locus YOR316C, strain cot1, active compounds read low 0.986 | S. cerevisiae deletion strains, locus YPL051W, strain arl3, active compounds read low 1.01 | S. cerevisiae deletion strains, locus YPL078C, strain atp4, active compounds read low 1.01 | S. cerevisiae deletion strains, locus YPL106C, strain sse1, active compounds read low 0.992 | S. cerevisiae deletion strains, locus YPL240C, strain hsp82, active compounds read low 0.995 | S. cerevisiae deletion strains, locus YPL256C, strain CLN2, active compounds read low 1.03 | S. cerevisiae deletion strains, locus YPR119W, strain clb2, active compounds read low 0.985 | S. cerevisiae deletion strains, locus YPR141C, strain kar3, active compounds read low 0.99 | S. cerevisiae deletion strains, locus YPR163C, strain tif3, active compounds read low 0.996 | S. cerevisiae deletion strains, locus YPR167C, strain met16, active compounds read low 0.991 | S. cerevisiae deletion strains, strain wtn01, active compounds read low 1.02 | S. cerevisiae strains, strain wild type, active compounds read low 0.983
